The source of these data is PubChem BioAssay.

For test [1], the system named is Human papillomavirus type 1a protein E7 (residues 44-93). The test is described as follows: HPV1a E7 fragment binders on microarrays, primary screen, biochemical, small-molecule microarray, residues 44-93, 635 nm fluorescence (AID 1108).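 Further: E7 fragment applied at 1 µg/mL in TBST for 1 h at 4 C; score combines spot fluorescence with its signal to noise ratio.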 The note with it: small-molecule microarray binding, fluorescence 635 nm; higher = more signal.
Test [2] in a line: modulators of HCV replicon luciferase signal, primary screen, HCV replication inhibitor project, Huh7 cells, luciferase reporter (AID 1109).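 Further: huh7 hepatoma cells harbouring a luciferase neomycin HCV replicon reporter; luciferase luminescence as measure of HCV replicon replication; test concentration not given here.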 The note with it: 48 h, higher = more signal. For orientation: In antiviral work, replicon cells carry a viral genome segment that copies itself.
Test [3] addresses Left-right determination factor 2 (Homo sapiens) (UniProt O00292). In words: LEFTY2 binders on small-molecule microarrays, primary screen, biochemical, small-molecule microarray, 635 nm fluorescence scan (AID 1110). The note with it: LEFTY2 binding, higher = more signal.
For test [4], the target named is Calmodulin-1 (Homo sapiens) (UniProt P0DP23). The test is described as follows: CALM1 binders on microarrays, EGTA buffer, profiling panel, biochemical, small-molecule microarray, Cy5-labelled CALM1 (AID 1111).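 Further: labelled calmodulin applied in Tris saline Tween buffer holding calcium plus EGTA and DTT.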 As to conditions: Cy5-CALM1 binding fluorescence, higher = more signal.
For test [5] the target is unchanged. The test is described as follows: calcium-bound CALM1 binders on microarrays, profiling panel, artefact control for SMM control-protein annotation, biochemical, small-molecule microarray, Cy5-labelled CALM1, plus calcium (AID 1112).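 Further: score merges spot fluorescence with signal to noise from triplicate slides.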 The note with it: Cy5-CALM1 binding fluorescence, higher = more signal.
Test [6] can be described thus: small-molecule microarray binders of probe aWnt5a, primary screen, biochemical, biotinylated probe, 635/667 nm fluorescence (AID 1113).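 Further: score merges 667 nm fluorescence intensity with signal-to-noise per printed feature.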 The note with it: higher = more signal.
Test [7] is described as follows: small-molecule microarray binders of probe aShh, primary screen, biochemical, biotinylated probe, 635/667 nm fluorescence (AID 1114).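 Further: probe is biotin-labelled aShh protein from a stem cell growth factor screen; measures binding of labelled protein to compounds printed on the slide; score merges feature fluorescence at 667 nm with signal-to-noise.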 The note with it: higher = more signal.
Test [8] is described as follows: small-molecule microarray binders of probe aNog, primary screen, biochemical, biotinylated probe, 635/667 nm fluorescence (AID 1115).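 Further: probe is biotinylated aNog protein used at 0.15 µg/mL for 1 h at 4 C; z-score combines 667 nm fluorescence of each spot with its signal to noise.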 The note with it: higher = more signal.
For test [9], the target named is Torsin-1A-interacting protein 1 (Homo sapiens) (UniProt Q5JTV8). The test is described as follows: LAP1 binders from COS7 cell lysate, primary screen, small-molecule microarray, 635/667 nm fluorescence (AID 1116). As to conditions: COS7-hLAP1 lysate binding, 635 nm fluorescence, higher = more signal.
In test [10] the target is Alpha-bungarotoxin (Bungarus multicinctus) (UniProt P60615). The test is described as follows: alpha-bungarotoxin binders on microarray, profiling panel, artefact control for SMM control protein annotation, biochemical, small-molecule microarray, Alexa647 label, 635/667 nm fluorescence (AID 1117). As to conditions: alpha-BTX-A647 binding fluorescence, higher = more signal.

Structures are written as SMILES.

Sequence of Left-right determination factor 2 (Homo sapiens) (O00292 whole entry, looked up): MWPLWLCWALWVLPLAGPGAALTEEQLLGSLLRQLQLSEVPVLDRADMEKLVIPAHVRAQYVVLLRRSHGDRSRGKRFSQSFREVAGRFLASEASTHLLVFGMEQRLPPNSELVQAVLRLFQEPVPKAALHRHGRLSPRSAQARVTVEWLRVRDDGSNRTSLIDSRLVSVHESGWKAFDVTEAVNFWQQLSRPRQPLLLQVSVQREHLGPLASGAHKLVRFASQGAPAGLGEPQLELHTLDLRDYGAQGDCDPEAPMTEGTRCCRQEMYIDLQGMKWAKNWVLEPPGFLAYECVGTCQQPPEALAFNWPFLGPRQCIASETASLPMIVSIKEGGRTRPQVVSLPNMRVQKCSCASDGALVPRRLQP
Sequence of Alpha-bungarotoxin (Bungarus multicinctus) (P60615 whole entry, looked up): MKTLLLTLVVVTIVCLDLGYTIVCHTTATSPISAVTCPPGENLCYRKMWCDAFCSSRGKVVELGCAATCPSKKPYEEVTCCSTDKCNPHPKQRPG
Sequence of Torsin-1A-interacting protein 1 (Homo sapiens) (Q5JTV8 whole entry, looked up): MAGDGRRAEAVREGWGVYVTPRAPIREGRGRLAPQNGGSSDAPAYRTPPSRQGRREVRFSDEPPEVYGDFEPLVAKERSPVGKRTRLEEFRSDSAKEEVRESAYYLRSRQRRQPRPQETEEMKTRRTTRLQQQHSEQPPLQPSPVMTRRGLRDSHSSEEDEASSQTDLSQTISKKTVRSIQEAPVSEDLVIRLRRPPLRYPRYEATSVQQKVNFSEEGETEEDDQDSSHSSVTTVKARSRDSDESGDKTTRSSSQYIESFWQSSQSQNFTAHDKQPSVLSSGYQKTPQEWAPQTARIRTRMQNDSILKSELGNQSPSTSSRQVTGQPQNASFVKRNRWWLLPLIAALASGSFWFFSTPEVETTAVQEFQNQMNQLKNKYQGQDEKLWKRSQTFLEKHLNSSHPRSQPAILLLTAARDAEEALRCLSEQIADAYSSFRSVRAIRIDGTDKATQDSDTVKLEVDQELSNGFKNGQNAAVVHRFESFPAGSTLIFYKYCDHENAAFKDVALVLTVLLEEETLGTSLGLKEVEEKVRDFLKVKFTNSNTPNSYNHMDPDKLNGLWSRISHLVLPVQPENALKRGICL

For `NCCCC[C@@H]1NC(=O)[C@H]2C[C@@H](C(=O)O)[C@@H](c3cccc(OCCO)c3)N2C1=O`, the composite z-score in test [1] was 1.4; in [3], 1.53; in test [4], 0.441; in test [5], -0.197; in [6] it was 0.0017; in test [7] it was 0.166. Besides, the composite z-score in [8] was 1.33; in [9], 1.07; in test [10] it was 2.12. Besides, in test [2], the z-score is -1.56.
Regarding `CCCCC(=C=CC[C@H](O)c1ccc(OCCO)cc1)C[C@H](O)c1ccccn1`, the composite z-score in test [1] was 1.31; in test [3], 0.295; in test [4], 0.587; in test [5], -0.758; in test [6] it was -0.0758; in test [7] it was -0.0011. Besides, the composite z-score in test [8] is 0.253; in test [9], 0.875; in test [10], 0.634. In test [2], the z-score was -0.028.
As to `C=C(CCCC)C(=O)CC[C@H](OC(C)=O)c1ccccc1OCCO`, the composite z-score in test [1] was -0.0354; in test [3], 0.549; in test [4], -0.592; in test [5], -1.13; in [6], -0.0182; in test [7], 0.0121. Also, the composite z-score in test [8] was -0.234; in test [9], 0.173; in test [10] it was -0.106. For the same compound, the z-score in [2] was -3.4.
As for `COCC(=C=CC[C@@H](O)c1ccc(OCCO)cc1)C[C@@H](O)COCc1ccccc1`, the composite z-score in test [1] was determined as 1.39; in [3], 1; in [4] it was 0.0268; in test [5], 0.473; in test [6] it was 0.0559; in test [7], 0.0611. Also, the composite z-score was 0.629 in test [8], 0.319 in test [9] and 0.0353 in [10]. The same compound came in with a z-score in test [2] of -1.08.
As for `C=CCNC(=O)[C@@H]1[C@H]2C(=O)O[C@H](c3ccccc3)[C@H](c3ccccc3)N2[C@H](c2ccccc2OCCO)[C@@]12C(=O)N(C(=O)OCCOC)c1ccc(C#CCCO)cc12`, the composite z-score was 1.34 in test [1]; 0.0333 in [3]; 1.66 in test [4]; 0.428 in [5]; -0.006 in [6]; 0.131 in [7]. For the same compound, the composite z-score was -0.305 in [8], 0.87 in test [9] and 0.274 in [10]. Also, the z-score in test [2] was -1.82.
For the compound `CCCCC(O)C1C=CC2C(=O)N(C)C(=O)C2N1Nc1ccccc1` (stereo not given), the composite z-score in test [1] is 1.18; in test [3] it was -0.431; in test [4] it was 0.259; in test [5], 0.032; in test [6] it was 0.0044; in test [7] it was -0.301. Further, the results for the composite z-score in test [8], in test [9] and in [10] were -0.0683, 1.02 and 0.27, respectively. For the same compound, in test [2], the z-score was -0.413.
Take `C[N+](C)(C)CCCCCCNC(=O)[C@H]1C[C@H]2C(=O)NCC(=O)N2[C@H]1c1cccc(OCCO)c1`: the composite z-score is 0.626 in [1]; 1.5 in [3]; -0.748 in [4]; -0.95 in test [5]; -0.096 in test [6]; -0.311 in test [7]. The composite z-score is -0.231 in test [8], 0.509 in test [9] and 0.355 in test [10]. The compound further had a z-score in test [2] of 0.643.
Regarding `N#Cc1ccc(C(O)C2C=CC3C(=O)NC(=O)C3N2Nc2ccccn2)cc1` (stereo not given), the composite z-score was 0.447 in test [1]; 0.286 in test [3]; 0.2 in test [4]; -0.272 in test [5]; -0.178 in [6]; 0.151 in [7]. Besides, the composite z-score in test [8] was 0.287; in [9] it was -0.298; in test [10] it was 0.617. The z-score in test [2] is -0.676.
For the compound `C=CCC(OC(C)=O)[C@@H]1[C@@H](N(Cc2ccc(-c3cccc(C(F)(F)F)c3)o2)C(=O)Cc2ccc(OC)cc2)c2cc(OCCCO)ccc2N1C(=O)c1ccc2ccccc2n1` (stereo not given in full), the composite z-score in [1] was -0.551; in test [3] it was -0.323; in [4], -0.698; in test [5], -0.605; in [6] it was -0.0017; in [7], -0.0904. The composite z-score in [8] is 0.227; in test [9], -0.366; in test [10], -0.362. In [2], this compound returned a z-score of 0.185.
For `C#CCN(C/C=C/c1ccccc1)[C@H](CO[Si](C)(C)C(C)(C)C)c1ccccc1`, the composite z-score in test [1] is -0.115; in test [3], 0.301; in test [4] it was -0.488; in test [5] it was -1.03; in test [6], -0.0403; in test [7], -0.0553. For the same compound, the figures for the composite z-score in test [8], in test [9] and in [10] were -0.565, -0.221 and -0.482, respectively. In test [2], this compound displayed a z-score of -2.36.
Turning to `Cc1c(NC(=O)/C(C#N)=C/c2ccc(Cl)cc2)c(=O)n(-c2ccccc2)n1C`, the composite z-score is -0.648 in [1]; 0.119 in test [3]; 1.14 in test [4]; 0.629 in [5]; -0.0869 in test [6]; -0.0503 in [7]. Also, the composite z-score in [8] was determined as 0.486; in [9], 1.58; in test [10], 0.766. The same compound had a z-score in [2] of -0.871.
`COC(=O)[C@@]1(Cc2ccc(OC)cc2)[C@H]2c3cc(C(=O)N(C)C)n(Cc4ccsc4Br)c3C[C@H]2CN1C(=O)c1ccccc1`: the composite z-score in test [1] was 0.835; in [3], -0.318; in test [4] it was 1.01; in [5], 0.511; in test [6], 0.281; in test [7], 0.696. Besides, the composite z-score in test [8] is 1.61; in test [9], 2.24; in test [10], 0.177. Besides, the z-score in test [2] was -0.235.
As to `COC(=O)[C@]1(CO)N=C(c2ccc(OCCCO)cc2)O[C@@H]1c1ccccc1CN=[N+]=[N-]`, the composite z-score in [1] was -0.0942; in [3], -0.266; in test [4], -0.738; in test [5], -0.0036; in test [6] it was -0.145; in test [7], 0.0611. The values for the composite z-score in test [8], in test [9] and in test [10] were -0.0007, 0.751 and -0.0756, respectively. The compound further registered a z-score in test [2] of 0.606.
For the compound `C=CCC(OC(C)=O)[C@@H]1[C@@H](N(Cc2ccc(-c3cccc(C(F)(F)F)c3)o2)C(=O)c2cccc3ccccc23)c2cc(OCCCO)ccc2N1C(=O)c1ccc2ccccc2n1` (stereo not given in full), the composite z-score in test [1] is -0.193; in test [3], -0.309; in test [4] it was -0.484; in test [5] it was -0.108; in [6], -0.0459; in [7] it was 0.227. In addition, the composite z-score was 0.169 in test [8], 0.406 in test [9] and -0.482 in test [10]. In test [2], this compound returned a z-score of 0.66.
Take `N[C@@H](Cc1ccccc1)Cn1cc(C2(O)CCCCC2)nn1`: the composite z-score in test [1] was 0.488; in test [3] it was 0.0904; in test [4], 0.816; in [5], -0.431; in [6], -0.0236; in [7], 0.23. The composite z-score in test [8] is -0.0827; in [9] it was 0.228; in test [10], 0.967. This compound yielded a z-score in test [2] of 0.118.
`C=CC[C@]1(C(=O)N(C)C)COC(c2ccc(OCCCO)cc2)=N1`: the composite z-score was 0.326 in test [1]; -0.616 in [3]; 2.62 in test [4]; -0.372 in test [5]; -0.113 in [6]; 0.334 in test [7]. Moreover, the composite z-score was -0.246 in test [8], 2.09 in test [9] and 0.113 in test [10]. Also, in test [2], the z-score came to 1.55.
As to `C=CC[C@@]12N=C(c3ccc(OCCCO)cc3)O[C@@H]1c1ccccc1N(Cc1ccccc1)C2=O`, the composite z-score was 0.598 in test [1]; 0.657 in test [3]; 0.792 in test [4]; 0.355 in test [5]; 0.127 in test [6]; -0.114 in test [7]. Also, the composite z-score in test [8] was determined as 1.1; in test [9], 1.16; in [10] it was 0.858. Further, the z-score in [2] was -2.27.
